Results reported in PubChem BioAssay AID651702 (NMMLSC, 2012).
Several values for one entry are separate records, joined by “and”; a condition that tells them apart may be missing. Equal entries are not always repeated. Hit rate of the full screen: of about 360,000 compounds, about 2,400 (0.67%) were called active. The sample as a whole holds a higher share of actives than the screen did. Unmarked numbers belong to inactive results.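 How the source made its calls: active means inhibition above about 55% (limit read from the data); inconclusive means no clear call, values can overlap the other calls; inactive means the rest.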

Assay: LAMP-1 surface exposure blockers, TALL-104 cells – cell-based, flow cytometry, MLPCN library, primary screen (AID 651702)
Conditions: TALL-104 LAMP-1 surface exposure, at 10 µM, active compounds read high, cells stimulated with thapsigargin and PMA

Q: With `CC(C)CN1CC(C)C(=O)N(c2ccccc2)C1=S` (stereo unspecified) as the compound, how does the inhibition read?
A: 1.4%

Q: With `CCOc1ccc(C(C)=O)cc1COC(=O)CNC(=O)c1cccs1` as the compound, how does the inhibition read?
A: -4.6%

Q: For `CCCCCn1c(=O)[nH]c2cc(C(=O)NCCCN3CCCCC3C)ccc2c1=O` (stereo unspecified), which inhibition is on record?
A: -0.7%

Q: For `O=c1cc(CO)oc(C(Nc2cccc(C(F)(F)F)c2)c2ccccn2)c1O` (stereo unspecified), which inhibition is on record?
A: 1.7%

Q: Which inhibition does the source give for `CC(=O)OCC(=O)C1(O)CCC2C3CC(C)C4=CC(=O)CCC4(C)C3C(O)CC21C` (stereo unspecified) here?
A: -8.4%

Q: Which inhibition does the source give for `CCO/C=C1\C(=O)N(c2ccc(OCC)cc2)C(=O)c2ccccc21` here?
A: -2.4%

Q: With `CN1C(C(=O)NCC2CC2)CC2Cn3c(nc4ccccc43)C21` (stereo unspecified) as the compound, how does the inhibition read?
A: -1.8%

Q: For `CC1=NCCN1S(=O)(=O)c1ccc(Br)c(C)c1`, which inhibition is on record?
A: -1.3%

Q: For `Nc1ccn(CC(=O)N2CCN(c3ccccn3)CC2)c(=O)n1`, which inhibition is on record?
A: 6.5%

Q: With `CCOC(=O)C1C(C)C(C(C)(C)C)N(S(=O)(=O)c2ccc(C)cc2)C1c1ccccc1` (stereo unspecified) as the compound, how does the inhibition read?
A: -9.6%

Q: Which inhibition does the source give for `Cc1cc(C)n(CC(O)CN(c2ccccc2)S(=O)(=O)c2ccc3ccccc3c2)n1` (stereo unspecified) here?
A: -1%

Q: With `Cc1cccc(CNC(=O)c2sc(=O)n(Cc3ccccc3C)c2C)c1` as the compound, how does the inhibition read?
A: -3.5%

Q: For `Cc1ccc(C(=O)O)cc1-c1ccc(/C=C2\SC(=O)N(CC(=O)Nc3ccc4c(c3)OCO4)C2=O)o1`, which inhibition is on record?
A: -0.4%

Q: With `COc1ccc(-c2cn[nH]c2-c2ccc(OC)cc2)cc1` as the compound, how does the inhibition read?
A: 65.6% (active)

Q: With `O=C(CS(=O)(=O)c1cn(Cc2ccc(Cl)cc2)c2ccccc12)N1CCOCC1` as the compound, how does the inhibition read?
A: -1.9%

Q: For `CC(C)CC(=O)Nc1cc(C(F)(F)F)ccc1N1CCOCC1`, which inhibition is on record?
A: -2.5%

Q: For `Cc1ccc(C(C)C)c(OCc2nnc(SCC(=O)Nc3nccs3)n2C)c1`, which inhibition is on record?
A: 1.2%

Q: Which inhibition does the source give for `CCC(C)CN1C(=O)CN(S(C)(=O)=O)CC1(C)C(=O)Nc1ccc2c(c1)OCCO2` (stereo unspecified) here?
A: -2%

Q: For `Cc1cc2oc(=O)cc(CN(C)Cc3ccc(OC(F)F)cc3)c2cc1Cl`, which inhibition is on record?
A: 76.8% (active)

Q: For `O=C(NCc1cccc(C(F)(F)F)c1)c1ccc2sc(COCCO)nc2c1`, which inhibition is on record?
A: 2.2%

Q: For `COc1ccc(CC(=O)N[C@@H]2c3cc(OC)c(OC)cc3C[C@H]2OCc2ccccc2)cc1`, which inhibition is on record?
A: -2.2%

Q: With `COC(=O)c1ccccc1NC(=O)CSc1nc2c(c(=O)[nH]1)CCC2` as the compound, how does the inhibition read?
A: 8.6%

Q: For `Cc1cccc(NC(=O)c2cccc(C(=O)Nc3cccc(C)c3C)n2)c1C`, which inhibition is on record?
A: -1.9%

Q: For `COc1ccc(/C=C(\C#N)c2c[nH]c3ccccc23)cc1`, which inhibition is on record?
A: 90.4% (active)

Q: Which inhibition does the source give for `O=C(Nc1ccccc1)c1ccccc1Br` here?
A: -1.5%

Q: Which inhibition does the source give for `Cc1cc(NC(=O)CS(=O)(=O)c2cn(C)c3ccccc23)no1` here?
A: -1.6%

Q: With `O=C(O)Cc1csc(-c2cccc(Oc3ccccc3)c2)n1` as the compound, how does the inhibition read?
A: -3.1% and -3.3%

Q: With `CSCCC(C(=O)NC(C)(C)C)n1c(-c2ccccc2)nc2ccccc21` (stereo unspecified) as the compound, how does the inhibition read?
A: -0.9%

Q: Which inhibition does the source give for `C=CCn1c(SCC(=O)/C(C#N)=C(\C)N)nc2sc(C)c(C)c2c1=O` here?
A: -1.8%

Q: With `CC(C)(C)c1cc2cccnc2n1Cc1ccccc1` as the compound, how does the inhibition read?
A: 0%

Q: For `O=C(CSc1ccccc1)Nc1cc(Cl)ccc1Oc1ccccc1`, which inhibition is on record?
A: -1.8%

Q: With `Cc1ccc(NC(=O)CN2CCCCC2)c2c1CC(C)(C)O2` as the compound, how does the inhibition read?
A: -0.4%

Q: For `COc1ccc(C(O)C(O)(C(=O)OC(C)C)c2ccc(C)cc2)cc1` (stereo unspecified), which inhibition is on record?
A: -2.2%

Q: For `CC(Oc1ccccc1)C(=O)Nc1c2c(nn1-c1ccccc1)CS(=O)C2` (stereo unspecified), which inhibition is on record?
A: -4%

Q: For `CN1CCN(C2Cc3ccc(Cl)cc3Sc3ccc(F)cc32)CC1` (stereo unspecified), which inhibition is on record?
A: 63.7% (active)

Q: Which inhibition does the source give for `CN(C)CCNC(=O)c1cccc(-c2cnc3c(NC=O)cc(-c4cccc(C(F)(F)F)c4)cn23)c1` here?
A: 39.3%

Q: Which inhibition does the source give for `Cc1cnc(C(=O)OCC(=O)N2CCc3ccccc32)cn1` here?
A: 0.3%

Q: With `CC1CCN(c2ccc([N+](=O)[O-])cc2C(N)=O)CC1` as the compound, how does the inhibition read?
A: 60.4% (active)

Q: With `Cc1ccccc1C(OCC(O)CN1CCCCC1CCO)c1ccccc1` (stereo unspecified) as the compound, how does the inhibition read?
A: -0.9%

Q: Which inhibition does the source give for `COc1ccccc1C1=Nc2cccc3cccc(c23)N1` here?
A: 65.7% (active)

Q: For `O=C(Nc1ccc(Cl)cn1)c1ccccc1-c1ccccc1`, which inhibition is on record?
A: -5.1%

Q: For `COc1ccc(-c2oc3ncn(Cc4ccco4)c(=N)c3c2-c2ccc(OC)cc2)cc1`, which inhibition is on record?
A: 24.9%

Q: With `Cc1cccc(N2CCN(C(=O)c3cccc(N4C(=O)C5C6C=CC(C6)C5C4=O)c3)CC2)c1C` (stereo unspecified) as the compound, how does the inhibition read?
A: -1.1%

Q: For `CN1C(=O)/C(=C\c2ccc(-c3ccccc3)o2)SC1=S`, which inhibition is on record?
A: 66.7% (active)

Q: With `Cc1ccc(S(=O)(=O)NCCSC(C)(C)C)cc1` as the compound, how does the inhibition read?
A: 11%

Q: With `CC(=O)c1c(C)[nH]c(C(=O)OCC(=O)Nc2c(C)cccc2C)c1C` as the compound, how does the inhibition read?
A: 2.6%

Q: Which inhibition does the source give for `OCCn1c(-c2ccccc2)csc1=Nc1ccccc1` here?
A: -1.3%

Q: With `Brc1cc(Br)c(Oc2cc(Br)c(Br)cc2Br)cc1Br` as the compound, how does the inhibition read?
A: 0.4%

Q: For `COc1cccc(NC(=O)C2C(c3ccccc3)C2(Cl)Cl)c1` (stereo unspecified), which inhibition is on record?
A: 83.9% (active)

Q: With `C[C@H](CO)N1C[C@H](C)[C@@H](CN(C)Cc2ccc3c(c2)OCO3)OCc2cnnn2CCCC1=O` as the compound, how does the inhibition read?
A: 2.5%

Q: With `COc1ccccc1CNC(=O)c1cc(-c2cc(Cl)ccc2C)n[nH]1` as the compound, how does the inhibition read?
A: 2.8%

Q: With `CCN1/C(=C\c2ccc3ccccc3[n+]2CC)Sc2cc(C)ccc21` as the compound, how does the inhibition read?
A: 63.6% (active)

Q: With `Cc1cccc(N2CCC(NCc3c(C(=O)N4CCCCC4)nc4c(C)cccn34)CC2)c1` as the compound, how does the inhibition read?
A: 60.5% (active)

Q: For `OCCNc1nc(Nc2ccc(Cl)c(Cl)c2)nc2ccccc12`, which inhibition is on record?
A: 57.7% (active)

Q: With `COc1cccc(OC)c1C(=O)N1CCN(Cc2ccccc2F)CC1` as the compound, how does the inhibition read?
A: 0.4%

Q: For `COc1ccccc1C1=CC(=O)CCC1`, which inhibition is on record?
A: 47.3%
